Test results reported in PubChem BioAssay (NCATS).
Results filed as inconclusive are left out. Active and inactive are the calls of the source. Calls come from the whole dose curve; as a rule, active = well fitted inhibition curve with a large enough effect in the signal ratio, with a control signal flat (not every such curve was filed as active); inconclusive = small, poorly fitted or top-dose-only effect, or effect the other way, or a change in a side signal; inactive = no such curve, though single readings can be large or run the other way; the % refers to the signal ratio.

These molecules were tested against Peroxisome proliferator-activated receptor delta (Homo sapiens) (UniProt Q03181) (assay: qHTS assay for small molecule antagonists of peroxisome proliferator-activated receptor delta signaling (AID 588535)). Conditions: HEK293T PPARd-UAS-bla, beta-lactamase FRET ratio, 18 h; series mostly up to 76.7 µM.
Sequence of Peroxisome proliferator-activated receptor delta (Homo sapiens) (Q03181 whole entry, looked up): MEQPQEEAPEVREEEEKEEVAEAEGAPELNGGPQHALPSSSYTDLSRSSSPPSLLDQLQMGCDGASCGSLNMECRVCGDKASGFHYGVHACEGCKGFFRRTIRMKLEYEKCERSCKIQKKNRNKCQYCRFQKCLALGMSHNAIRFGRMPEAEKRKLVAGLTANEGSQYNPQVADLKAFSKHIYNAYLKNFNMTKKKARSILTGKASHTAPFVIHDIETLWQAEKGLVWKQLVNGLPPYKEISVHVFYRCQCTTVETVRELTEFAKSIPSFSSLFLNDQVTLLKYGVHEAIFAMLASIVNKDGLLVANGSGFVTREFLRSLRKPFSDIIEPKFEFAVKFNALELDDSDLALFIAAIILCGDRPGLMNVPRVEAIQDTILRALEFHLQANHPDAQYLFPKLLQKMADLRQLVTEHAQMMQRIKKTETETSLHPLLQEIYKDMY
Text: NIH Chemical Genomics Center [NCGC] U.S. Environmental Protection Agency [EPA] National Institutes of Environmental Health Sciences [NIEHS] National Toxicology Program [NTP] NCGC Assay Overview The Peroxisome proliferator-activated receptors (PPARs) are lipid-activated transcription factors of the nuclear receptor superfamily with three distinct subtypes namely PPAR alpha, PPAR delta (also called PPAR beta) and PPAR gamma. All these subtypes heterodimerizes with Retinoid X receptor (RXR) and have different physiological functions. […] This role of PPAR delta implicates the potential use of its ligands in the treatment of metabolic disorders.
NCGC Assay Protocol Summary Using a beta-lactamase reporter-gene under control Peroxisome Proliferator-Activated Receptor delta (PPAR-delta) response element, a cell-based assay [GeneBLAzer (PPAR-delta-UAS-bla assay developed by Invitrogen] was used to measure PPAR-delta ligands signaling. GeneBLAzer PPAR-delta-UAS-bla HEK293T cells were used with assay medium containing 2% charcoal/dextran FBS. The assay was performed in clear bottom black Greiner 1536-well plates. Library compounds were measured for their ability to inhibit the reporter gene activity. Compounds were screened in a titration series in 1536-well format. The fluorescence intensity (405 nm excitation, 460/530 nm emission) was measured using an EnVision plate reader. […] Concentration-response titration points for each compound were fitted to the Hill equation yielding concentrations of half-maximal inhibition (IC50) and maximal response (efficacy) values. qHTS protocol for PPAR-delta beta-lactamase assay in antagonist mode [Step] [Parameter] [Value] [Description] 1. Reagent; 5 uL; 4000 cells/well 2. Incubation; 37 C for 5 hrs 3. Compounds; 23 nL; 0.59 nM to 92 uM 4. […] Incubation; 37 C for 18 hrs 7. Detection reagent; 1 uL of CCF4-dye 8. Incubation; RT for 2 hrs 9. Detection; Fluorescence; Envision plate reader
With NC(=O)c1ccccc1O the outcome was “inactive”. In the case of CCCCC(CC)COC(=O)c1ccc(N(C)C)cc1 (stereo not drawn), the outcome is reported as “inactive”. In the case of COc1ccc(C(=O)c2ccccc2)c(O)c1, the outcome is reported as “inactive”. In the case of CCCCCCCCOc1ccc(C(=O)c2ccccc2)c(O)c1, the outcome is reported as “inactive”. For CCCCCCCC/C=C\CCCCCCCCN, the outcome was “inactive”. With NCCNc1cccc2ccccc12 the outcome was “inactive”. C/C=C/c1ccc(O)c(OC)c1 was tested, and the outcome was “inactive”. In the case of CCCCCCCCCCCCCCCCO, the outcome is reported as “inactive”. For CN(C)C(=O)Nc1ccc(Cl)c(Cl)c1, the outcome was “inactive”. CCOc1ccccc1C(N)=O was tested, and the outcome was “inactive”. CCCN(CCC)S(=O)(=O)c1ccc(C(=O)O)cc1 was tested, and the outcome was “inactive”. In the case of COc1ccc(C(Cl)=C(c2ccc(OC)cc2)c2ccc(OC)cc2)cc1, the outcome is reported as “inactive”. CCCCOC(=O)CC(CC(=O)OCCCC)(OC(C)=O)C(=O)OCCCC was tested, and the outcome was “inactive”.
